This is a sample that favours compounds with a hit; in the whole collection about 19% have one here.
IL-1B inflam inh: qHTS for Inhibitors of Inflammasome Signaling: IL-1-beta AlphaLISA Primary Screen. THP-1 LPS/ATP IL-1B secretion, AlphaLISA, 16 h; active compounds read low. activity change, % at 57.5 µM. hit rate 4.7% among 360,000. AID 743279, 2014; in the data active means activity change below about -50%; inconclusive means mostly about -30% to -49%; further: on the % scale 0 is the no-effect control and ±100 the full control effect
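THP-1 cells pretreated 1 hr with compounds (up to 57.5 uM final), then stimulated with LPS (250 ng/mL final) plus ATP (1.25 mM final); secreted IL-1B measured by AlphaLISA after 16 hr, decreased signal indicating inhibition.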
HepG2 tox: qHTS for Inhibitors of TGF-b: Cytotox Counterscreen; HepG2 CAGA-GFP viability, ATP luminescence, 18 h; Potency, µM (series often up to 46.1 µM), inactives show at the highest dose activity change, negative = cytotoxicity, usual class: cytotoxic; hit rate 0.76% among 410,000; AID 588856, 2011; further: potency means the concentration at half of the fitted maximal effect
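HepG2 CAGA-GFP cells (1000/well, DMEM with 1% FBS) received compound, then TGF-beta at 500 pg/mL final, and were incubated 18 hours at 37 degrees C. Viability was read by CellTiter-Glo luminescence. Media-only wells were set as complete cell-killing and DMSO as no toxicity.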
TDP1 block: qHTS Assay for Inhibitors of Tyrosyl-DNA Phosphodiesterase (TDP1) | AID 485290, 2010 | hit rate 0.28% among 350,000 | Tyrosyl-DNA phosphodiesterase 1 (Homo sapiens), Q9NUW8 | recombinant TDP1, AlphaScreen DNA substrate cleavage | Potency, µM (titrated, usually from 130 µM), for inactives: top-dose activity change, negative = inhibition, usual class: inhibitors; further: potency means the concentration at half of the fitted maximal effect; on the % scale 0 is the no-effect control and ±100 the full control effect; nearly all actives have a fitted effect of over 40% in size
Target sequence (Q9NUW8 whole entry, looked up): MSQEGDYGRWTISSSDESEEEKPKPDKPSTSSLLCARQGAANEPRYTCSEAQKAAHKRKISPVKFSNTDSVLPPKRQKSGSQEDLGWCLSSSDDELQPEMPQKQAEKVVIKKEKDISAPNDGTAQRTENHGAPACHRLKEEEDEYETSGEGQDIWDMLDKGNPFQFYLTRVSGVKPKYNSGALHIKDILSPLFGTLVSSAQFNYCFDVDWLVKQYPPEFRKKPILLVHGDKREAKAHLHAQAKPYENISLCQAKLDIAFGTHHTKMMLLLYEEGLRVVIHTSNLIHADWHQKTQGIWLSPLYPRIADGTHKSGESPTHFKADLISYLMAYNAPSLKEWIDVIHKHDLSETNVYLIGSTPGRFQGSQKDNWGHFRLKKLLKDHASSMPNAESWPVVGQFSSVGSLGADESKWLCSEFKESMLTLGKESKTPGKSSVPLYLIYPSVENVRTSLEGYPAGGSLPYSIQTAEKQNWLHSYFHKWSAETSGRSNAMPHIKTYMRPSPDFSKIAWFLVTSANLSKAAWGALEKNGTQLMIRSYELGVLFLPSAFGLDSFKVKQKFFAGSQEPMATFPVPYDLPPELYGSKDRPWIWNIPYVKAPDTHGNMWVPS
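Steps: enzyme plus compound, 15 min RT; add biotin/phosphotyrosine-FITC oligonucleotide (15 nM final), react 5 min; add donor/acceptor beads (10 ug/ml final), 10 min; read AlphaScreen. Tdp1 at 1 nM final.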
TDP1 cell CPT: qHTS for Inhibitors of human tyrosyl-DNA phosphodiesterase 1 (TDP1): qHTS in cells in presence of CPT; Potency, µM (highest dose often 46.2 µM), inactives show top-dose activity change, negative = growth inhibition, actives largely listed as inhibitors; chicken DT40 Tdp1-/-;hTDP1 cells + 20 nM CPT, ATP luminescence, 48 h; hit rate 12% among 420,000; further: potency means the concentration at half of the fitted maximal effect; on the % scale 0 is the no-effect control and ±100 the full control effect; nearly all actives have a fitted effect of over 55% in size
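Chicken DT40 Tdp1-/- cells stably complemented with human TDP1 were seeded at 400 cells/well in medium containing 20 nM camptothecin, exposed to pin-transferred compounds, and grown at 37 °C for at least 48 hr. Viability was read as ATP luminescence.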
TDP1 cell noCPT: qHTS for Inhibitors of human tyrosyl-DNA phosphodiesterase 1 (TDP1): qHTS in cells in absence of CPT | DT40 Tdp1-/- hTDP1 cells, no CPT, ATP luminescence, 48 h | Potency, µM (top dose mostly 46.2 µM), for inactives: at the top dose activity change, negative = growth inhibition, usual class: inhibitors | hit rate 15% among 420,000 | AID 686978, 2013; further: potency means the concentration at half of the fitted maximal effect; on the % scale 0 is the no-effect control and ±100 the full control effect; nearly all actives have a fitted effect of over 55% in size
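Growth kinetics read by CellTiter-Glo luminescence after ≥48 hr at 37 °C. Cells: DT40 Tdp1-/- stably carrying human TDP1, 400 per well, compound exposure in the absence of CPT (DMSO vehicle).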
TGFb SMAD3 inh: qHTS for Inhibitors of TGF-b; HepG2 CAGA-GFP TGF-b/SMAD3 reporter, GFP fluorescence, 18 h; TGF-beta stimulated, 500 pg/mL final; Potency, µM (titrated, usually from 46.1 µM), without a hit: at the top dose activity, negative = inhibition, usual class: inhibitors; hit rate 1.2% among 410,000; further: potency means the concentration at half of the fitted maximal effect; on the % scale 0 is the no-effect control and ±100 the full control effect; nearly all actives have a fitted effect of over 65% in size
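Read-out: total well GFP (ex488/em500-530) summed from mean per-cell fluorescence. Cells: HEPG2 CAGA-GFP, 1% FBS DMEM, 18 h at 37 degrees C with 500 pg/mL final TGF-beta. Unstimulated wells served as the full-inhibition control; stimulated DMSO wells = 0%.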
Numbers without * were called inactive; [ ] = dose if it differs, or a comment. Unless noted, the call rests on the fitted dose curve; in most records, active means well fitted curve in the direction sought with a large enough effect; inconclusive means small, poorly fitted or top-dose-only effect, or another doubt; inactive means no such curve, though single readings can be large; an effect the other way counts as inactive or inconclusive.

Results for COc1ccc(NC(=O)CN(C)CC(=O)NCCc2ccc(F)cc2)cc1 ?
IL-1B inflam inh: 0.9; HepG2 tox: -20.3%; TDP1 block: 0.0%; TDP1 cell CPT: -0.9%; TDP1 cell noCPT: 0.8%; TGFb SMAD3 inh: -11.3%

Results for COc1cc(NC(=O)c2noc3c2CC(C)CC3)c(OC)cc1Cl (centres undefined) ?
HepG2 tox: 1.7%; TDP1 block: 5.3%; TDP1 cell CPT: 23.6%; TDP1 cell noCPT: -0.2%; TGFb SMAD3 inh: -25.6%

What do the screens show for `COc1ccc(-c2cccc(-c3cc(=O)oc4cc(OC)c(OC)c(OC)c34)c2)cc1`?
IL-1B inflam inh: 71.8; HepG2 tox: -21.7%; TDP1 block: 0.4%[56.1 µM]; TDP1 cell CPT: inconclusive; TDP1 cell noCPT: inconclusive; TGFb SMAD3 inh: -17.8%

How did CCCOC(=O)c1cccc(NC(=O)COc2ccc([N+](=O)[O-])cc2)c1 do in these assays?
IL-1B inflam inh: -8.1; HepG2 tox: 2.8%; TDP1 block: 3.0%; TDP1 cell CPT: 18.4µM*; TDP1 cell noCPT: 23.1µM*; TGFb SMAD3 inh: -15.0%

How did CCOC(=O)c1c(C)c(-c2ccccc2)n(CC(=O)NCc2cccc(OC)c2)c1C do in these assays?
HepG2 tox: -23.7%; TDP1 block: 4.9%; TDP1 cell CPT: inconclusive; TDP1 cell noCPT: inconclusive; TGFb SMAD3 inh: -22.6%

What do the screens show for `CCN(CC)CCn1c2ccccc2c2nc3ccccc3nc21`?
IL-1B inflam inh: -97.1*; HepG2 tox: -25.5%; TDP1 cell CPT: inconclusive; TDP1 cell noCPT: 23.1µM*; TGFb SMAD3 inh: inconclusive

Results for COc1ccc(CNC(=O)Cn2nc(C)c3nn(-c4ccc(Cl)cc4)c(C)c3c2=O)cc1 ?
HepG2 tox: -1.8%; TDP1 block: 2.7%; TDP1 cell CPT: 4.4%; TDP1 cell noCPT: -22.2%; TGFb SMAD3 inh: -12.7%

What do the screens show for `COc1ccccc1CNc1nc(NCC2CC2)nc2ccsc12`?
IL-1B inflam inh: -82.5*; HepG2 tox: 10µM*; TDP1 cell CPT: 10.3µM*; TDP1 cell noCPT: 20.6µM*; TGFb SMAD3 inh: 12.6µM*

What do the screens show for `O=C1NN(c2ccccc2)C(=O)/C1=C\c1coc2ccc(O)cc2c1=O`?
IL-1B inflam inh: -25.1; HepG2 tox: -5.0%; TDP1 cell CPT: 16.4µM*; TDP1 cell noCPT: 20.6µM*; TGFb SMAD3 inh: inconclusive

How did O=C1c2ccccc2CCC12OC2c1ccc([N+](=O)[O-])cc1 (centres undefined) do in these assays?
IL-1B inflam inh: -12.0; HepG2 tox: -3.7%; TDP1 cell CPT: inconclusive; TDP1 cell noCPT: inconclusive; TGFb SMAD3 inh: 1.1%

What do the screens show for `COc1ccc(NC(=O)Nc2ccc3c(c2)C(=O)N([C@H](C)CO)C[C@@H](C)[C@@H](CN(C)C(=O)C2CCCCC2)OCCCC[C@H](C)O3)cc1`?
IL-1B inflam inh: -24.0; HepG2 tox: -16.0%; TDP1 cell CPT: inconclusive; TDP1 cell noCPT: 23.1µM*; TGFb SMAD3 inh: 0.0%

How did O=C(Nc1cccc(S(=O)(=O)N2CCCCCC2)c1)C1CCN(C(=O)c2ccc(Cl)cc2)CC1 do in these assays?
IL-1B inflam inh: inconclusive; HepG2 tox: 5.5%; TDP1 cell CPT: 18.4µM*; TDP1 cell noCPT: inconclusive; TGFb SMAD3 inh: inconclusive

Results for O=c1c2c(nc(NCCO)n1CC1CCCCC1)-c1ccccc1CC21CCCC1 ?
IL-1B inflam inh: inconclusive; HepG2 tox: -104.1%; TDP1 block: 5.1%; TDP1 cell CPT: inconclusive; TDP1 cell noCPT: inconclusive; TGFb SMAD3 inh: inconclusive

Source: PubChem (National Center for Advancing Translational Sciences (NCATS))
